Screens deposited in PubChem by The Scripps Research Institute Molecular Screening Center.
ssDAF12 agonist – activates DAF-12 receptor from parasite S. stercoralis. activation, % at 6.8 µM. actives 1% (n = 370,000). HEK293 ssDAF-12/GRIP1 lit1-tk-luc reporter, luminescence; % of 3 µM dafachronic acid response. AID 652126;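 active = activation above the mean over all tested compounds plus 3 SD, cut at about 0.9% in these data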;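 note: 0% = DMSO-only wells and 100% = 3 µM delta7-dafachronic acid wells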
DAX1 inh-1 – inhibitors of DAX1 repression of SF-1 activated StAR promoter; HEK293T StAR-luciferase reporter, SF-1/DAX-1 repression relief; inhibition, % at 6.8 µM; actives 1.1% (n = 370,000);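 active = inhibition above the mean over all tested compounds plus 3 SD, cut at about 3.6% in these data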;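 note: 0% = DAX-1 cells with DMSO and 100% = cells lacking DAX-1 with DMSO; higher inhibition means more luminescence from relief of DAX-1 repression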
DAX1 inh-2 – inhibitors of human orphan nuclear receptor DAX1 (NR0B1); actives 0.99% (n = 340,000); HEK293 Gal4-DAX1 luciferase reporter, luminescence; AID 504766; P51843; inhibition, % at 6.75 µM;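 active = inhibition above the mean over all tested compounds plus 3 SD, cut at about 4.2% in these data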;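 note: 0% = DAX1-transfected cells with DMSO and 100% = empty-vector control cells with DMSO; inhibition shows as a rise in luminescence from relieved DAX1 repression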
hcDAF-12 act – activators of H. contortus DAF-12 nuclear receptor | activation, % at 6.8 µM | actives 1.4% (n = 370,000) | HEK293 hcDAF-12 lit1-tk-luc reporter, luminescence; 0% DMSO, 100% Δ7-dafachronic acid;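 active = activation above the mean of all tested compounds plus 3 SD, cut at about 5.5% in these data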;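 note: 100% = response to 3 µM Δ7-dafachronic acid high control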
hgDAF-12 ag – activates the H. glycines DAF-12 receptor ligand-binding domain. HEK293 GAL4-hgDAF12 UAS-luciferase reporter, agonist luminescence; normalized to butyrate control. activation, % at 6.8 µM. actives 1.8% (n = 370,000);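 active = activation above a cutoff set at the mean of all screened compounds plus 3 SD, cut at about 10% in these data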;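 note: 0% = DMSO wells and 100% = sodium butyrate wells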
LXR ag – LXR-beta agonism as hcDAF-12 counter-screen. shares compounds with hcDAF-12 act. HEK293 Gal4-LXR tk-luc reporter, luminescence, 24 h; normalized: DMSO 0%, positive control 100%. activation, % at 6.8 µM. 3,400 tested, under 10 active. AID 743027;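 active = mean percent activation of the reporter above a cutoff set as the average over tested compounds plus their standard deviation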
Target sequence (P55055 whole entry, looked up, the tested form may be a part): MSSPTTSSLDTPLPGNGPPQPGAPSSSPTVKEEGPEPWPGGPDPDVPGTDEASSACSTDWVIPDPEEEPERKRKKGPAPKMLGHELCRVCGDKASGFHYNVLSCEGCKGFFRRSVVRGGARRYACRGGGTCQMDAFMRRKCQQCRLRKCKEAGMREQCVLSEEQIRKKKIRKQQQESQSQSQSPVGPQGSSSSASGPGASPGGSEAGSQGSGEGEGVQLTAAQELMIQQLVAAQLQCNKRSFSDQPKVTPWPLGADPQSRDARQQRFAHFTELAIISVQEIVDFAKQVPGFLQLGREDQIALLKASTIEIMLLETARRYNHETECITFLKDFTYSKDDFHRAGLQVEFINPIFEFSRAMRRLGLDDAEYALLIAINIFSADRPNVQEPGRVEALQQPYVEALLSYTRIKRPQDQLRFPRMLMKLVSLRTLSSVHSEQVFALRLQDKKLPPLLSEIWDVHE
hcDAF12 conf – confirmation of H. contortus DAF-12 agonists; shares compounds with hcDAF-12 act; HEK293 hcDAF-12 lit1-tk-luc reporter, luminescence; % of Δ7-dafachronic acid response; activation, % at 6.8 µM; actives 61% (n = 3,400); AID 743032;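 active = mean activation across triplicate tests above the threshold derived from the earlier primary screen, cut at about 5.5% in these data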;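 note: 0% = DMSO only wells and 100% = 3 µM Δ7-dafachronic acid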
Starred values were filed as active, the others as inactive; x = not tested or not shown. Sampled rows, rich in hits. Any-hit rate of the full collection: about 4.1%.

SMILES	ssDAF12 agonist	DAX1 inh-1	DAX1 inh-2	hcDAF-12 act	hgDAF-12 ag	LXR ag	hcDAF12 conf
COC(=O)C1=C(C)N(Cc2ccccc2C(F)(F)F)C(=NCc2cc(OC)c(OC)c(OC)c2)NC1c1ccc(Cl)cc1 (stereo unspecified)	0.7	-1.0	x	-2.1	3.1	x	x
CC(C)CN1C(=O)C[C@]2(C(=O)N(C)c3ccc(NS(=O)(=O)c4ccc(F)cc4)cc32)C1c1ccccc1 (stereo partly specified)	-1.0	-1.3	x	0.6	2.2	x	x
CCN(CC)c1ccc(/C=N/N(c2ccccc2)c2ccccc2)c(O)c1	1.1*	0.4	0.3	11.9*	6.0	-0.1	4.7
C/C(=N\NC(=O)c1ccccn1)c1ccc(Cl)cc1	-0.1	3.2	x	5.3	9.2	x	x
CC(C)c1ccc(CN(C(=O)c2cc3ccccc3oc2=O)C2CCS(=O)(=O)C2)cc1 (stereo unspecified)	-0.8	-0.2	-0.3	-0.3	0.9	x	x
C=CCNC(=O)c1ccc2c3n(nc2c1)-c1ccccc1CO3	0.1	2.5	-2.4	5.1	10.4	x	x
CCCCN(CC)CCNC(=O)c1cc2c(-c3ccc(Cl)cc3)nn(C)c2s1	1.3*	2.3	1.9	10.3*	6.1	-0.2	10.8*
COc1cccc(C2NC(=O)CCC2[N+](=O)[O-])c1OC (stereo unspecified)	-0.6	-0.1	2.5	-2.2	-1.7	x	x
Cn1c2ccc(F)cc2c2nnc(SCCN3CCCCC3)nc21	1.1*	1.1	1.6	8.2*	5.1	-0.1	6.9*
O=C(c1ccccc1)c1cc[n+]([O-])cc1	-1.5	-0.3	0.4	-1.0	-0.4	x	x
COc1ccc(-c2nnc(SCC(=O)Nc3ccc4cn[nH]c4c3)n2Cc2ccco2)cc1	0.5	-2.3	x	7.4*	4.1	-0.1	4.6
CN(C)S(=O)(=O)c1ccc(C(=O)Oc2ccccc2)cc1	-1.2	-0.6	0.9	12.0*	2.1	-0.1	0.7
Cc1ccc(-c2nnc(SCC(=O)Nc3ccc4c(c3)OCCO4)n2-c2ccc(C)cc2)cc1	-1.3	0.4	x	-2.2	3.6	x	x
CCN(CC)S(=O)(=O)c1ccc(NC(=O)c2ccc(Cl)nc2)cc1	-2.2	-1.3	-0.7	-3.2	-3.7	x	x
COC(=O)CN1C(c2ccc(OC)cc2)=Nc2ccc(Cl)cc2C1c1ccccc1 (stereo unspecified)	-1.9	-0.4	1.4	-1.0	1.3	x	x
COc1ccc(Cl)cc1-c1nc(-c2ccc(Br)o2)no1	0.7	0.1	0.2	8.2*	4.3	0.0	8.8*
c1ccc(-c2c[nH]c3ccc(OCc4ccc5ccccc5n4)c(-c4ccccc4)c23)cc1	-0.2	0.1	x	7.4*	5.7	-0.2	3.0
Cc1cc(C)nc(N/N=C/c2c[nH]c3ccccc23)n1	0.7	0.0	0.6	4.5	0.3	x	x
CCCc1c(Cc2cccc(F)c2)ncn1CCc1ccccc1OC	-1.3	-1.1	x	-2.1	2.5	x	x
Cc1ccc(S(=O)(=O)Nc2c(C(=O)O)[nH]c3ccccc23)c(C)c1	1.1*	-0.1	2.3	6.7*	4.8	-0.2	2.2
O=C1Nc2ccc(Br)cc2C12NNc1ccccc1O2 (stereo unspecified)	0.0	0.5	-1.1	6.9*	2.5	-0.1	2.3
C=CCN1C(=O)[C@@H](CC(=O)N2CCCC2)[C@]2(C(=O)OC)CCCCC=C12	-1.2	-0.7	x	-3.4	-0.5	x	x
Cn1c(CC(=O)Nc2ccccc2)nnc1SCC(=O)NC1=NCCS1	-0.7	0.2	-0.3	7.6*	1.1	-0.4	-1.2
CCC1CCC(N2CCN(c3cccc(OC)c3)CC2)CC1 (stereo unspecified)	0.2	0.6	-0.3	8.1*	9.7	0.0	1.2
COc1ccc2c3c([nH]c2c1)C1CC2C(CC(O)C(OC)C2C(=O)O)CN1CC3 (stereo unspecified)	-0.9	0.0	2.1	7.0*	2.8	-0.5	-0.5
SMILES	ssDAF12 agonist	DAX1 inh-1	DAX1 inh-2	hcDAF-12 act	hgDAF-12 ag	LXR ag	hcDAF12 conf
COC(=O)C1CN(Cc2cn(Cc3ccc(Cl)cc3)nn2)CCS(=O)(=O)N1Cc1ccc(F)cc1 (stereo unspecified)	-1.0	-1.0	x	-3.2	-3.7	x	x
CN(C)CCCNc1oc(-c2ccccc2)nc1C#N	-1.6	0.1	0.6	-1.6	-0.4	x	x
O=C(CN1C(=O)S/C(=C\c2ccccc2)C1=O)NC1CCS(=O)(=O)C1 (stereo unspecified)	-1.4	-2.1	0.1	-1.8	-0.8	x	x
Clc1ccc(Nc2nc(-c3cccnc3)cs2)cc1	1.9*	2.1	1.3	9.3*	11.8*	0.6	10.9*
Clc1ccc(-c2nnc(SCc3cccc4ccccc34)n2-c2ccc(Cl)cc2)cc1	-2.3	-1.5	x	-3.2	1.4	x	x
COC(=O)CN1C(c2cccc(Cl)c2)=Nc2ccc(Cl)cc2C1c1ccccc1 (stereo unspecified)	-1.1	0.3	-0.4	10.3*	1.2	-0.4	1.8
CCC(=O)Nc1ccc(S(=O)(=O)Nc2ncccn2)cc1	-1.2	-0.4	2.2	-0.5	1.5	x	x
Cc1ccc(-c2nc(NCCCN(C)C)c3ccccc3n2)cc1	-0.1	2.7	4.0	8.3*	10.9*	0.1	11.4*
O=C(O)C1C2CCC(C2)C1C(=O)Nc1nc2ccccc2s1 (stereo unspecified)	-0.1	0.6	0.7	0.6	2.8	x	x
CCOC(=O)c1nn(-c2ccc([N+](=O)[O-])cc2)cc1O	-1.2	1.6	2.4	-0.3	1.6	x	x
Cc1ccc(NC(=O)Cc2c(Cl)cccc2Cl)cc1S(=O)(=O)N(C)C	-1.2	-0.6	-1.0	11.1*	-2.3	-0.1	1.7
Cc1cccn2cc(-c3ccc(F)cc3)nc12	1.8*	3.9*	1.9	12.5*	11.5*	1.9	9.7*
CCCCOc1ccc(NC(=O)Nc2nnc(C)s2)cc1	1.1*	0.5	1.6	8.5*	0.4	-0.4	4.2
CCOC(=O)C1(C)CCCN1C(=O)c1ccccc1F (stereo unspecified)	-0.5	0.0	x	7.1*	2.4	-0.4	0.2
CN(C)S(=O)(=O)c1ccc(Cl)c(-c2nnc3n2CCCCC3)c1	0.4	1.2	0.6	7.8*	-0.5	-0.1	3.2
Cc1cccc(/C(N)=N/OC(=O)c2ccoc2C)c1	0.2	1.5	1.6	5.2	9.1	x	x
Cc1cnc(-c2nnc(N(C)C(=O)c3cccnc3)s2)cn1	-0.1	0.2	0.3	0.3	0.1	x	x
COc1ccc(OC)c(S(=O)(=O)N2CCCC(c3noc(-c4ccc(C)cc4)n3)C2)c1 (stereo unspecified)	-1.9	-1.0	x	-2.2	0.4	x	x
Nn1c(SCc2ccc(Br)cc2)nnc1-c1n[nH]c2c1CCC2	-1.1	0.1	x	-2.3	1.6	x	x
Brc1ccc(-c2nn3c(-c4ccccc4)nnc3s2)o1	-1.1	-1.6	x	-2.4	3.0	x	x
